Shown are actives, neighbours in structure and some others; about 2.6% of the full set was active somewhere.
Cruzain Triton – inhibitors of Trypanosoma cruzi cruzain with detergent. P25779. purified cruzain, Z-FR-AMC fluorescence, 0.01% Triton. Potency, µM, hits mostly inhibitors. hit rate 0.43% among 200,000. AID 1478; note: nearly all actives have a fitted effect of over 40% in size
Target sequence (P25779 123-467 limits assumed): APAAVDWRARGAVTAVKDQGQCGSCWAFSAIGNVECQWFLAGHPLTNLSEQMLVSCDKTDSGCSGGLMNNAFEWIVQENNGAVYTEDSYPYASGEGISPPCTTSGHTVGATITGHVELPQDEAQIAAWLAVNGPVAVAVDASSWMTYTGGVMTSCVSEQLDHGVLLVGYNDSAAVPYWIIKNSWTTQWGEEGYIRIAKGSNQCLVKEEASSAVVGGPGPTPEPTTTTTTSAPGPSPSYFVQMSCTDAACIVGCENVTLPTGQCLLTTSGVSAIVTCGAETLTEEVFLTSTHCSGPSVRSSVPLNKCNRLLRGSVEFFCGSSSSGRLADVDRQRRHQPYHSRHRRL
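Cruzain (1.5 nM) preincubated 15 min at RT with compound in 100 mM sodium acetate pH 5.5, 5 mM DTT, 0.01% Triton X-100. Reaction started with 2 uM Z-FR-AMC; AMC fluorescence (ex 360/em 450 nm) change over 60 s gave rate.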
Cruzain noTriton – cruzain (T. cruzi) inhibition without detergent; purified cruzain, Z-FR-AMC fluorescence, no detergent; AID 1476; hit rate 2.3% among 200,000; Potency, µM, actives largely listed as inhibitors; note: nearly all actives have a fitted effect of over 40% in size
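Purified cruzain at 1.5 nM, pre-incubated 15 min with compound at room temperature in 100 mM sodium acetate pH 5.5, 5 mM DTT, 0.00005% Triton X-100. Reaction started with 2 uM Z-FR-AMC; AMC fluorescence increase over 60 s gives rate.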
Each line names hits and unclear results; the compound was inactive in the other large screens. Calls come from the whole dose curve; as a rule, active = well fitted curve in the direction sought with a large enough effect; inconclusive = small, poorly fitted or top-dose-only effect, or another doubt; inactive = no such curve, though single readings can be large; an effect the other way counts as inactive or inconclusive.

CCOc1ccc(CCNC(=O)Cn2nc(CC)n3c(cc4sccc43)c2=O)cc1	none
COc1ccc(C(=O)N2CCC[C@@]3(CCN(Cc4cc(C(F)(F)F)cc(C(F)(F)F)c4)C3)C2)cc1	none
COc1ccc2c(c1)CCc1c(C(=O)Nc3c(C)nn(Cc4c(Cl)cccc4Cl)c3C)noc1-2	none
O=C(Nc1ccc(C(=O)N2CCN(c3ccccc3)CC2)cc1)c1nsc2ccccc12	none
CCOC(=O)c1ccc(NC(=O)CSc2nnc3c4ccccc4n(CC)c3n2)cc1	none
Cc1ccc(-c2nc3scc(CCNS(=O)(=O)c4ccc(C)c(C)c4)n3n2)cc1	none
O=C(COc1ccccc1F)OCc1cc(=O)n2nc(-c3cccs3)sc2n1	none
O=C(Cn1c(=O)c2cccn2c2ccccc21)NCc1ccccc1F	none
COC(=O)c1c(NC(=O)CN2C(=O)c3ccccc3C2=O)sc(Cc2ccc3c(c2)OCO3)c1C	Cruzain noTriton 10µM
CCc1ccc(NC(=O)C(CC)Sc2nc3cc4c(cc3c(=O)n2Cc2ccco2)OCO4)cc1 (stereo not drawn)	Cruzain noTriton 25µM
Cc1ccc(-c2nc(NC(=O)CSc3nc(C)nc4sc5c(c34)CCCC5)ns2)cc1	none
Cc1ccnc(NC(=O)c2ccc(COc3ccc(Cl)cc3)o2)c1	none
CCOC(=O)c1c(NC(=O)c2ccccc2N(C)S(=O)(=O)c2ccccc2)sc2c1CCCC2	Cruzain noTriton 20µM
COc1ccc2c(c1)c(=O)c(S(=O)(=O)c1ccccc1)cn2CC(=O)Nc1ccc(C)c(Cl)c1	Cruzain noTriton 20µM
Cc1cccc(N2C(=O)CS(=O)(=O)C23C(=O)N(C)c2ccccc23)c1 (stereo not drawn)	Cruzain noTriton inconclusive
CCOc1ccc(S(=O)(=O)Nc2ccc3c(c2)c(C(C)=O)c(C)n3S(=O)(=O)c2ccc(OCC)cc2)cc1	Cruzain noTriton inconclusive
CC1(C)C2([N+](=O)[O-])CN3CC1([N+](=O)[O-])CN(C2)C31CCCC1	none
COc1ccc(-c2cc(C(=O)Oc3ccc(C)c(C)c3)c3ccccc3n2)cc1	none
CCc1ccc(NC(=O)CN2CCCN(Cc3cccc(Cl)c3)S2(=O)=O)cc1	none
CCc1ccc(OCC(=O)NNC(=O)CSc2ncnc3sc(C)c(C)c23)cc1	Cruzain noTriton 20µM
CSc1nc(NCCOCCO)c2sc3nc(-c4ccco4)c4c(c3c2n1)CCC4	Cruzain Triton 7.9µM
COC(=O)N[C@@H](c1cccc(C)c1)[C@@H](C)[N+](=O)[O-]	none
Cc1ccc(S(=O)(=O)NC(=O)c2ccc(-c3ccc(C)c4ccccc34)o2)cc1	Cruzain Triton 25.1µM
Cc1c(Cl)cccc1NC(=O)Cn1c(=O)n(Cc2nc(-c3ccccc3)no2)c(=O)c2cc3c(cc21)OCO3	Cruzain noTriton inconclusive
CCCC(C)C(=O)Nc1nc(C)c(-c2csc(Nc3cc(Cl)ccc3C)n2)s1 (stereo not drawn)	Cruzain noTriton 13µM
CN(C)c1ccc(NS(=O)(=O)c2cc(Cl)ccc2Cl)cc1	none
Cc1ccc(C(=O)c2coc3c2C(=O)C(=O)c2ccccc2-3)cc1	Cruzain noTriton 13µM
Cc1ccc(S(=O)(=O)NC2c3cccc4cccc(c34)C2Sc2nncn2C)cc1 (stereo not drawn)	none
CCSc1nnc2c(n1)OC=Nc1ccc(Br)cc1-2	none
CCCCCC(=O)Nc1nc(C)c(-c2csc(Nc3cc(Cl)ccc3C)n2)s1	Cruzain noTriton 10µM
Cc1cc(-c2ccccc2)nc2cc(C(=O)Nc3cc(C(F)(F)F)ccc3Cl)nn12	none
Cc1cc(/C=C2/NC(=O)N(Cc3ccccc3F)C2=O)c(C)n1-c1ccccn1	Cruzain noTriton inconclusive
O=C(NCCc1nc2ccccc2[nH]1)Nc1ccccc1	none
CCOC(=O)c1cc(-c2ccccc2)sc1NC(=O)CN1C(=O)NC(CC)(c2ccc(F)cc2)C1=O (stereo not drawn)	Cruzain noTriton 10µM
COc1cc(OC)cc(C(=O)Nc2ccc(-c3nc4ccccc4o3)cc2)c1	Cruzain noTriton inconclusive
COc1c(C)cc(NS(=O)(=O)c2ccc3c(c2)OCCO3)cc1C	none
O=C(/C=C/c1ccc2ccccc2c1)c1ccoc1	Cruzain noTriton 20µM
O=c1c2ccccc2nc(SCc2ccccc2)n1Cc1ccco1	none
CCOc1cc2[nH]c(=O)n(Cc3ccc(C(=O)N4CCN(c5ccccc5)CC4)cc3)c(=O)c2cc1OCC	none
CC(=O)c1ccc(-c2ccc(-c3cc(=O)oc4c(C(C)C)ccc(C)c34)cc2)cc1	Cruzain noTriton 8.9µM
Cc1ccc2c(c1)-c1c(cnn1CC(=O)N1CCN(c3cccc(C(F)(F)F)c3)CC1)CO2	Cruzain noTriton inconclusive
COc1ccccc1C(=O)Nc1cc2ccccc2oc1=O	none
Cc1ccc(NS(=O)(=O)c2ccc3c(c2)CCCN3C(=O)C2CCC2)cc1Cl	none
O=c1oc(Nc2cccc(F)c2)nc2ccccc12	none
CCCCc1ccc(NS(=O)(=O)c2ccc(N3CCCCS3(=O)=O)cc2)cc1	Cruzain noTriton inconclusive
O=C(CC12CC3CC(C1)CC(CC(=O)NC1=NCCS1)(C3)C2)NC1=NCCS1	Cruzain noTriton 25µM
COC(=O)c1c(NC(=O)CN2CCN(Cc3ccc4c(c3)OCO4)CC2)sc(C)c1C	none
Cc1ccccc1NC(=O)CCn1cnc2onc(-c3ccc(F)cc3)c2c1=O	Cruzain noTriton inconclusive
